Measurements taken from PubChem BioAssay (EPA / NIEHS).
Where “and” joins values, the source holds several entries; their conditions need not be identical. Equal values may be shown once. Inconclusive results are not listed. The source holds several records for some structures; these can differ, active in one and inactive in another. Calls of active or inactive are those of the source. The calls were made as follows: active = hit-call score of the fitted dose curve at least 0.9, where 1 is the maximum; inconclusive = response in the unintended direction; inactive = score below 0.9.

Target: Estrogen receptor beta (Homo sapiens) (UniProt Q92731)
Sequence (Q92731 whole entry, looked up): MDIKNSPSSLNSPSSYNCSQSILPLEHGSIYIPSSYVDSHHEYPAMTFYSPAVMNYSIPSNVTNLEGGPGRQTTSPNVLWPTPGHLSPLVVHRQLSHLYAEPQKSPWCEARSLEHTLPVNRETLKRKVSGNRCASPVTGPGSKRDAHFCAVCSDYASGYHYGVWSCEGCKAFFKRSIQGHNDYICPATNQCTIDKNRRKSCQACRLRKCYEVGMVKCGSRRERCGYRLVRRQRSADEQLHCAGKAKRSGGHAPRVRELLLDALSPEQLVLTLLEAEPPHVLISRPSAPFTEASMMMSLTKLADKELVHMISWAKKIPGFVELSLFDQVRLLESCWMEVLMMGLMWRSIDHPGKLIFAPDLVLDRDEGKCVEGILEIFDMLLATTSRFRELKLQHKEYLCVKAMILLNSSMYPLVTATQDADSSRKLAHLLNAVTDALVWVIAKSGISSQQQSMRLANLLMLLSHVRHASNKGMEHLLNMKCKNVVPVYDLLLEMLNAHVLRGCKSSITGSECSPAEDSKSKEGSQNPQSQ
Test: ATG_hERb_XSP2: Attagene TRANS-FACTORIAL Multi-Species (XSP2) HepG2 Assay for human Estrogen Receptor (ERb) (AID 2283813);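 also: actives raise reporter mRNA above DMSO so AC50 reflects agonist induction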
Procedure: ATG_XSP2_multi-species_TRANS is a cell-based, multiplexed assay created by modifying the existing Attagene TRANS-FACTORIAL system to include a panel of nuclear receptors from some or all the following species: human (Homo sapiens), mouse (Mus musculus), frog (Xenopus laevis), zebrafish (Danio rerio), chicken (Gallus gallus), and turtle (Chrysemys picta). The ECOTOX-FACTORIAL format uses HepG2, a human liver cell line, with measurements taken at 24 hours after chemical dosing in a 24-well plate. Xsp2 included 3 nM 6-alpha-fluorotestosterone and 1.5 nM norgestrel to stimulate the androgen receptor.ATG_hERb_XSP2 is one of 29 assay components measured or calculated from the ATG_XSP2_multi-species_TRANS assay. It is designed to make measurements of mRNA induction, a form of inducible reporter, as detected with fluorescence intensity signals by Reverse transcription polymerase chain reaction (RT-PCR) and Capillary electrophoresis technology.The assay endpoint ATG_hERb_XSP2 was analyzed in the positive analysis fitting direction relative to DMSO as the negative control and baseline of activity. Using a type of inducible reporter, measures of mRNA for gain-of-signal activity can be used to understand the reporter gene at the transcription factor-level as they relate to the gene ER. Furthermore, this assay endpoint can be referred to as a primary readout, because this assay has produced multiple assay endpoints where this one serves a reporter gene function. To generalize the intended target to other relatable targets, this assay endpoint is annotated to the nuclear receptor intended target family, where the subfamily is steroidal.
Human liver HepG2 cells are transiently transfected with multiple reporter transcription units (MRTUs) in 6-well plates using FuGene 6 reagent (Roche; 3 ml FuGene/1 mg DNA). The MRTU constructs are regulated by a cis-regulating element (promoter). […] A major difference between the CIS and TRANS system is that in CIS activities of endogenous TFs are measured, whereas the TRANS assay evaluates changes in activities of exogenous, chimeric NR-Gal4 proteins. […] At the end of 24 hour incubation, total RNA was isolated using TriZol reagent (Invitrogen). The isolated RNA is then reverse-transcribed using oligo(dT) primer and Mo-MLV reverse transcriptase (Invitrogen) with DNAse I (Ambion) treatment for 30 min. The one-tenth of the produced cDNA was amplified by PCR using Taq DNA polymerase (Invitrogen) and two reporter sequence-specific primers. The PCR products were fluorescently labeled by primer extension with 6-arboxyfluorescein (6-FAM) 5'-labeled reporter sequence-specific primer (2 min at 95 C, 20 s at 68 C and 10 min at 72 C) and these products were digested with 5U of HpaI (New England Biolabs) for 2h at 37 C. The fragments were purified using Qiaquick PCR columns (Qiagen), analyzed on an ABI 3130xL genetic analyzer (Applied Biosystems) with peak positions identified by using a set of X-rhodamine (ROX)-labeled MapMarker1000 molecular weight standards (BioVentures). The raw capillary electrophoresis data was processed using Attagraph software (Attagene).

Q: C[C@]12CCC(=O)C[C@@H]1CC[C@@H]1[C@@H]2CC[C@]2(C)[C@@H](O)CC[C@@H]12 was tested. Which outcome did it give?
A: inactive

Q: For C[C@H]1CCCC(=O)CCC/C=C/c2cc(O)cc(O)c2C(=O)O1, which outcome is on record?
A: inactive

Q: And the AC50?
A: 2.99 nM (active)

Q: Which AC50 does the source give for C[C@]12CC[C@H](O)CC1=CC[C@@H]1[C@@H]2CC[C@]2(C)C(=O)CC[C@@H]12 here?
A: 1.14 µM (active) and 962 nM (active)

Q: How did the AC50 turn out when Oc1ccc(-c2ccccc2)cc1 was run?
A: 1.16 µM (active) and 1.68 µM (active)

Q: Which outcome does the source give for Oc1c(I)cc(I)cc1I here?
A: inactive

Q: CC12CC1(C)C(=O)N(c1cc(Cl)cc(Cl)c1)C2=O (configuration not stated) was tested. Which outcome did it give?
A: inactive

Q: Which results are given for O=S(=O)(c1ccc(Cl)cc1)c1ccc(Cl)cc1?
A: AC50: 8120 nM (active); outcome: inactive

Q: CC(C)(C)CC(C)(C)c1ccc(O)cc1 was tested. Which outcome did it give?
A: inactive

Q: With Clc1ccc(C2(Cn3cncn3)CC(Br)CO2)c(Cl)c1 (configuration not stated) as the compound, how does the outcome read?
A: inactive

Q: For CC(C)C1CCC(Cc2ccc(Cl)cc2)C1(O)Cn1cncn1 (configuration not stated), which outcome is on record?
A: inactive
